# Measured values taken from PubChem BioAssay (NCI).
# About 83,000 compounds went through this panel and 20% of them were active in at least one assay; those are over-represented in the sample as a whole.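 Assay: single dose, 48 h. Readout: percent growth (0 = no net growth; negative = cell death). Active: <10.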 Unmarked numbers belong to inactive results. The source made the active and inactive calls.
# Columns and labels:
# Test in all cases: NCI-60 one-dose screen, 48 h (100 = growth as untreated, 0 = no growth, -100 = all killed)
# Conditions in all cases: 10 µM
# DU-145 prostate = tested on: DU-145 prostate
# K-562 leukemia = tested on: K-562 leukemia
# MALME-3M melanoma = tested on: MALME-3M melanoma
# MDA-MB-231 breast = tested on: MDA-MB-231 breast
# RXF 393 renal = tested on: RXF 393 renal
# SF-268 CNS = tested on: SF-268 CNS
# SF-295 CNS = tested on: SF-295 CNS
# SF-539 CNS = tested on: SF-539 CNS
# M14 melanoma = tested on: M14 melanoma
# HCT-15 colon = tested on: HCT-15 colon
# HT29 colon = tested on: HT29 colon
# SNB-75 CNS = tested on: SNB-75 CNS
# SNB-19 CNS = tested on: SNB-19 CNS
# U251 CNS = tested on: U251 CNS
# PC-3 prostate = tested on: PC-3 prostate
# SK-MEL-5 melanoma = tested on: SK-MEL-5 melanoma
# UACC-62 melanoma = tested on: UACC-62 melanoma
# LOX IMVI melanoma = tested on: LOX IMVI melanoma
# SK-MEL-28 melanoma = tested on: SK-MEL-28 melanoma
# UACC-257 melanoma = tested on: UACC-257 melanoma
Compound,growth (DU-145 prostate),growth (K-562 leukemia),growth (MALME-3M melanoma),growth (MDA-MB-231 breast),growth (RXF 393 renal),growth (SF-268 CNS),growth (SF-295 CNS),growth (SF-539 CNS),growth (M14 melanoma),growth (HCT-15 colon),growth (HT29 colon),growth (SNB-75 CNS),growth (SNB-19 CNS),growth (U251 CNS),growth (PC-3 prostate),growth (SK-MEL-5 melanoma),growth (UACC-62 melanoma),growth (LOX IMVI melanoma),growth (SK-MEL-28 melanoma),growth (UACC-257 melanoma)
CNC(=O)c1cc(Oc2ccc3c(c2)sc2nc(-c4ccc(N)cc4)cn23)ccn1,7.79% (active),12%,66.8%,22.2%,43.8%,41.9%,18%,6.43% (active),15.5%,11%,0.705% (active),38.4%,32.1%,11.5%,29.2%,-0.651% (active),41.9%,22.7%,66.1%,–
C[C@]12CC[C@@H]3c4ccc(O)cc4CC[C@H]3[C@@H]1CC[C@@H]2NS(=O)(=O)c1ccc(C(F)(F)F)cc1,69.8%,22.5%,9.1% (active),67.2%,22.9%,57%,30.9%,78.1%,36.6%,32.7%,–,62.1%,97.5%,–,24.2%,–,73.5%,–,73.1%,73.6%
C/C=C/C1=CN2C(=O)c3cc(OC4OC(C)C(NC)C(C)(O)C4O)c(C)c(O)c3N=C[C@@H]2C1 (stereo partly drawn),-12.7% (active),4.18% (active),-51.9% (active),-10.1% (active),-40.5% (active),-35.5% (active),-25% (active),-46.1% (active),-63.2% (active),4.24% (active),5.18% (active),–,9.3% (active),5.6% (active),3.42% (active),-62.2% (active),-90.8% (active),-21.4% (active),-37.2% (active),-6.48% (active)
NC1=CC(=O)C(=O)c2cccnc21,28.3%,88.4%,-0.873% (active),83.9%,83.5%,90.4%,77.3%,101%,32.1%,66.7%,103%,45.5%,66.5%,–,78.2%,21%,88.3%,25.9%,83.7%,64.4%
CC1=CC2C(C(O)CC3(C)C2CC(C)C32OCOC23COCO3)C2(C)C/C(=C/O)C(=O)C=C12 (stereo not drawn),44.1%,2.43% (active),15.5%,18%,26.1%,24.8%,79.5%,41.5%,18.7%,-24.2% (active),3.89% (active),100%,56%,–,31.7%,44.2%,30.4%,-60.9% (active),66.3%,78.2%
CC[C@@H]1NC(=O)[C@H]([C@H](O)[C@H](C)C/C=C/c2ccc(CN3C(=O)CCCC3=O)cc2)N(C)C(=O)[C@H](C(C)C)N(C)C(=O)[C@H](CC(C)C)N(C)C(=O)[C@H](CC(C)C)N(C)C(=O)[C@@H](C)NC(=O)[C@H](C)NC(=O)[C@H](CC(C)C)N(C)C(=O)[C@H](C(C)C)NC(=O)[C@H](CC(C)C)N(C)C(=O)CN(C)C1=O,64.1%,39.6%,83%,51.4%,17.3%,63.1%,39%,23.7%,–,19.5%,-24.8% (active),56.7%,60.7%,60.2%,37.3%,23.2%,59.4%,1.01% (active),46.3%,20.8%
COc1ccc(-c2nn(-c3cccc(Cl)c3)cc2-c2cc(-c3ccccc3)[nH]c(=O)c2C#N)cc1,47.1%,44.9%,24.7%,-8.6% (active),-25.6% (active),34.8%,-36% (active),-45.9% (active),32.5%,63.8%,55.6%,38.4%,45.2%,–,71.6%,39.9%,35%,55.6%,71%,75.5%
COc1ccc(C(=O)N2C=Cc3ccccc3C2C#N)cc1 (stereo not drawn),109%,67.4%,100%,86.9%,90%,99.9%,99.2%,96.8%,116%,90.7%,110%,94.1%,93.6%,–,93.2%,101%,–,95.4%,95.3%,93.7%
